The values that follow come from PubChem BioAssay (NCATS).

Each structure is given as a SMILES string. Records with an inconclusive call do not appear. Values without a mark were called inactive. Activity calls are given as the source filed them. Calls come from the whole dose curve; as a rule, active = well fitted inhibition curve with a large enough effect; inconclusive = small, poorly fitted or top-dose-only effect; inactive = no such curve, though single readings can be large or run the other way.
% is set by controls: 0 for no effect and ±100 for the full control effect; potency is the fitted concentration of half-maximal effect.

The nature of this assay: Primary qHTS for inhibitors of nuclear receptor binding SET domain protein 2 (NSD2) in an RCH-ACV wild type WT cells (2C) (AID 1645877). Note: nearly all actives have a fitted effect of over 70% in size. The note with it: RCH-ACV (leukaemia line) NSD2 WT (2C) viability, CellTiter-Glo, 72 h; series mostly up to 44.9 µM; activity change, negative = cell killing: at the top concentration.
As to `C=C1CC2C3(C)C(OC(C)=O)CC(=O)OC(C)(C)C3C(O)C(OC(C)=O)C2(C)C2C(=O)OC(C)C(=O)C12C` (stereo unspecified), the “activity change, negative = cell killing” value is -18.9% [at 17.3 µM].
Turning to `CC(C)(O)C1CCC2(C)C3C(O)C4C(C13)C42CO` (stereo unspecified), the compound was called inactive.
Take `C/C=C1\[C@H](O[C@@H]2O[C@H](CO)[C@@H](O)[C@H](O)[C@H]2O)OC=C(C(=O)OC)[C@H]1CC(=O)OC`: the “activity change, negative = cell killing” value was -23.2% [at 17.3 µM].
`C/C=C1/[C@H](O[C@@H]2O[C@H](CO)[C@@H](O)[C@H](O)[C@H]2O)OC=C(C(=O)OC)[C@H]1CC(=O)O[C@@H]1O[C@H](CO)[C@@H](O)[C@H](O)[C@H]1O`: the “outcome” value is “inactive [at 17.3 µM]”.
On to `CC(=O)c1c(C)cc(O)cc1O[C@@H]1O[C@H](CO)[C@@H](O)[C@H](O)[C@H]1O`, for which the “activity change, negative = cell killing” value was 1.64%.
As to `COc1cc2c(cc1O)CCN[C@]21CS[C@@H]2c3c(OC(C)=O)c(C)c4c(c3[C@H](COC1=O)N1[C@@H]2[C@H]2c3c(cc(C)c(OC)c3O)C[C@@H]([C@@H]1O)N2C)OCO4`, the Potency is 1.4 nM (active).
Take `C=C(C(=O)OC)C1CCC2(C)C(O[C@@H]3O[C@H](CO)[C@@H](O)[C@H](O)[C@H]3O)CC(=O)C(C)C2C1O` (stereo partly specified): the “activity change, negative = cell killing” value is 0.381% [at 17.3 µM].
On to `C=C1[C@@H]2[C@H]3OC(=O)C(=C)[C@@H]3CC[C@@](C)(O)[C@@H]2C[C@@H]1O[C@@H]1O[C@H](CO)[C@@H](O)[C@H](O)[C@H]1O`, for which the “outcome” value is “inactive [at 17.3 µM]”.
Consider `CC1OC(OC2C(C)OC(OC3C(OC(=O)/C=C/c4ccc(O)cc4)C(CO)OC(OC4(COC(=O)/C=C/c5ccc(O)cc5)OC(CO)C(O)C4O)C3OC3OCC(O)(CO)C3O)C(O)C2O)C(O)C(O)C1O` (stereo unspecified), for which the activity change, negative = cell killing was -11.9% [at 9.23 µM].
On the same count and under the same terms, the figure for `CN1C(=O)c2ccccc2-n2c(nc3ccccc3c2=O)[C@@]12O[C@H]2c1ccccc1` is -5.41%; for `COC1CCCC/C(C)=C/C2C=C(C)C(C)C3C(CC(C)C)NC(=O)C23C(=O)C1` (stereo unspecified) it is -8.5% [at 17.3 µM].
Consider `C[C@@H]1CCC2C(C)(C)[C@H](O)CC[C@]2(C)[C@@]12Cc1c(O)cc3c(c1O2)CN(CCO)C3=O` (stereo partly specified), for which the “activity change, negative = cell killing” value is -17.9% [at 17.3 µM].
In the case of `CC(=O)OC1C(O)CC(O[C@@H]2O[C@H](CO)[C@@H](O)[C@H](O)[C@H]2O)C2CCC3C(=O)OC(c4ccoc4)CC3(C)C21` (stereo partly specified), the “activity change, negative = cell killing” value is -2.67% [at 17.3 µM].
`CC1(O)CCC2C(C(=O)O)=COC(OC3OC(CO)C(O)C(O)C3OC(=O)/C=C/c3ccc(O)cc3)C21` (stereo unspecified): the “activity change, negative = cell killing” value was -9.34% [at 17.3 µM].
As for `CC(C)(O)/C=C1/C(=O)C(C)(C)C(=O)C(C)(C)C1(O)O[C@@H]1O[C@H](COC(=O)c2cc(O)c(O)c(O)c2)[C@@H](O)[C@H](O)[C@H]1O` (stereo partly specified), the “activity change, negative = cell killing” value was -24.2% [at 17.3 µM].
Same read-out and setting: the result for `COC1=CC(=O)O[C@@H](/C=C/c2ccccc2)[C@@H]1O` reads 0.903%.
Consider `CC(C)CC1(C(=O)OCc2ccc(O[C@@H]3O[C@H](CO)[C@@H](O)[C@H](O)[C@H]3O)cc2)CC(=O)OC(C(=O)O)CC(=O)OCC2OC(O1)C(OC(=O)/C=C/c1ccc(O)cc1)C(O)C2O` (stereo partly specified), for which the activity change, negative = cell killing is 0.208% [at 9.23 µM].
For the compound `COC1=Cc2c(nc3n(c2=O)C(C)C(=O)NC3(O)C(C)C)OC=C1` (stereo unspecified), the “activity change, negative = cell killing” value is -11.4%.
For the compound `CC(C)NC[C@H](O)COc1ccc(CCOCC2CC2)cc1`, the “activity change, negative = cell killing” value is 3.57%.
As to `Cc1cc(O)cc(Oc2cc(C)c(C(=O)O)c(O)c2)c1`, the “activity change, negative = cell killing” value was 1.5%.
For the compound `C=C1CC/C=C(/CO)C(=O)C[C@@H]2[C@@H]1CC2(C)C`, the “activity change, negative = cell killing” value is -9.23%.
`CCNC(=O)[C@@H]1CCCN1C(=O)[C@H](CCCN=C(N)N)NC(=O)[C@H](CC(C)C)NC(=O)[C@@H](C)NC(=O)[C@H](Cc1ccc(O)cc1)NC(=O)[C@H](CO)NC(=O)[C@H](Cc1c[nH]c2ccccc12)NC(=O)[C@H](Cc1cnc[nH]1)NC(=O)[C@@H]1CCC(=O)N1`: the “outcome” value is “inactive [at 17.3 µM]”.
`COC(=O)C12C(=O)C(C)=C(O)C1(C)C(C)=CC1C34CCC(OC3=O)C(C)(C)C4CCC12C` (stereo unspecified): the “activity change, negative = cell killing” value was 0.607% [at 17.3 µM].
As to `COc1c2c(c(C)c3c1C(=O)OC3)OC1(C)CC(O)C3(O)C(C)(C)OC(=O)CCC3(C)C1C2` (stereo unspecified), the “outcome” value was “inactive [at 17.3 µM]”.
Turning to `C[C@@H]1O[C@@H](O[C@H]2[C@H](O[C@H]3[C@H](O[C@H]4CC[C@@]5(C)C(CC[C@]6(C)C5CC=C5[C@@H]7CC(C)(C(=O)O)C[C@@H](O)[C@]7(C)CC[C@]56C)[C@@]4(C)CO)O[C@H](C(=O)O)[C@@H](O)[C@@H]3O)O[C@H](CO)[C@H](O)[C@@H]2O)[C@H](O)[C@H](O)[C@H]1O` (stereo partly specified), the activity change, negative = cell killing was -5.72% [at 9.23 µM].
In the case of `COc1ccc(C(=O)O[C@H]2CC(C)=CC[C@@]3(C)[C@@H](OC(C)=O)C[C@@](O)(C(C)C)[C@H]23)cc1`, the “activity change, negative = cell killing” value was -22.3% [at 17.3 µM].
